# According to PubChem BioAssay AID1906 (The Scripps Research Institute Molecular Screening Center, 2009):
# About 1,500 (0.5%) of roughly 300,000 compounds were called active.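 Rule for the calls: active = inhibition above the mean of all tested compounds plus 3 SD, set per screening campaign (cut at about 17% in these data); inactive = the rest.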 This excerpt belongs to a sample that is enriched for actives.
# Test system: cathepsin L1 (Fasciola hepatica)
# Experiment: Fasciola hepatica cathepsin L1 inhibitors, primary screen, counter-screen for PFM18AAP inhibitor project, biochemical, QFRET, fluorogenic peptide substrate (AID 1906);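 note: 0% = plate median of test compound wells and 100% = 1 µM Z-Phe-Ala-diazomethylketone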
# Conditions: recombinant F. hepatica cathepsin L1, Z-Leu-Arg-MCA fluorescence; at 5.96 µM; hits give high values
row,Compound,inhibition
1,Cc1ccc(C2C(C#N)C(C#N)N3CCCN23)cc1 (configuration not stated),1.37% (inactive)
2,O=C1OC(NC(=O)c2ccccc2)C(N2CCOCC2)=C1Cl (configuration not stated),5.28% (inactive)
3,O=C1CCCCC1Sc1ccc(Cl)cc1[N+](=O)[O-] (configuration not stated),-1.08% (inactive)
4,O=C(NCc1cccc(Cl)c1)C1CCN(c2nnc(N3CCCC3=O)s2)CC1,-5.47% (inactive)
5,COC(=O)Cn1cnc2scc(-c3ccc(C)c(C)c3)c2c1=O,24.9% (active)
6,COc1ccc(S(=O)(=O)N2CCOC2CNC(=O)C(=O)NCc2ccncc2)cc1C (configuration not stated),-2.32% (inactive)
7,O=C(NNc1ccccn1)c1ccc(Cl)nc1,1.75% (inactive)
8,Cc1cccc(NC(=O)CSc2nnc(CCNC(=O)OC(C)(C)C)o2)c1C,-2.25% (inactive)
9,CC(=O)N1C(=O)/C(=C2\SC(=S)N(NC(=O)c3ccc(O)cc3)C2=O)c2ccccc21,20.6% (active)
10,O=C(Cc1ccccc1Cl)N1CCOCC1,-0.12% (inactive)
11,COc1cccc2sc(N(CCCN(C)C)C(=O)C(c3ccccc3)c3ccccc3)nc12,1.13% (inactive)
12,CCOC(=O)c1c(NC(=O)CCl)sc(C(=O)N(CC)CC)c1C,41.2% (active)
13,CC(C)N(C(=O)c1ccc(-c2ccccc2F)cc1)C(C)C,-3.72% (inactive)
14,COC(=O)c1ccc(NC(=O)CSc2nnc(Cc3cccn3C)n2-c2ccc(F)cc2)cc1,6.5% (inactive)
15,C=CCNC(=O)CSc1nc2scc(-c3ccco3)c2c(=O)n1CC=C,35.5% (active)
16,CC(=O)Nc1ccc(CN2CCN(Cc3ccc(F)c(F)c3)C(CCO)C2)cc1 (configuration not stated),-1.18% (inactive)
17,Cc1cccc2nc(CNc3ccc(F)cc3)cn12,-0.43% (inactive)
18,COc1ccccc1CNC(=O)[C@@H]1CCCN1C(=O)[C@@H]1Cc2ccccc2CN1C(=O)OC(C)(C)C,7.62% (inactive)
19,Cc1ccc(O/C=C2\OC(=O)c3ccccc32)cc1,2.38% (inactive)
20,O=C(Cc1ccccc1)Nc1cccc(NC(=O)c2ccccc2)c1,-2.42% (inactive)
21,CCOC(=O)Nc1sc(C(=O)N(C)C)c(C)c1C(=O)OCC,3.33% (inactive)
22,C=CCn1c(=S)[nH]c2scc(-c3ccco3)c2c1=O,-1.34% (inactive)
23,CCc1noc(C)c1C(=O)N1CCCC(N2CCN(c3ccc(F)cc3)CC2)C1 (configuration not stated),-0.72% (inactive)

row,Compound,inhibition
1,CC(=O)c1cc(C#N)c(N2CC(C)OC(C)C2)nc1C (configuration not stated),20% (active)
2,Cc1cccc(-n2c(SCC(=O)Nc3cccc(S(=O)(=O)NC4=NCCCCC4)c3)nc3ccccc3c2=O)c1C,0.48% (inactive)
3,CCN(Cc1ccccc1)C(=O)Cc1ccc(OC)c(S(=O)(=O)N2CCOCC2)c1,-0.92% (inactive)
4,COc1ccc(Cl)cc1C(=O)NCc1cn(C)nc1C,-1.11% (inactive)
5,O=C(COc1ccccc1)Nc1cc2c3c(c1)CC(=O)N3CCC2,-2.44% (inactive)
6,O=C(Nc1cccc2c1CCCC2)c1ccc(F)cc1,-0.12% (inactive)
7,Cc1ccc(C(=O)N2CCN(C(=O)N3CCOCC3)CC2)cc1,1.67% (inactive)
8,COC(=O)C1=C(NC(=O)C(C)(C)C)CCS1,-1.55% (inactive)
9,CC1CCC(C(C)C)C(=O)/C1=C\c1ccc(NC(=O)CCC(=O)O)cc1 (configuration not stated),2% (inactive)
10,COc1cccc2sc(N(CCCN(C)C)C(=O)CCS(=O)(=O)c3ccccc3)nc12,52.7% (active)
11,C=CCSc1nsc(NC(=O)Nc2cccc(C(C)=O)c2)n1,3.26% (inactive)
12,O=C(CN1C(=O)c2ccccc2C1=O)NCc1ccc(C(=O)O)cc1,10.4% (inactive)
13,Cc1cccc(NC(=O)c2cc(S(=O)(=O)N3CCC4(CC3)OCCO4)ccc2F)c1,-2.65% (inactive)
14,COC(C(=O)Nc1ccc(S(=O)(=O)Nc2ccc(C)c(C)c2)cc1)c1ccccc1 (configuration not stated),1.68% (inactive)
15,O=C(CSc1nc2ccccc2[nH]1)N/N=C/C=C\c1ccccc1[N+](=O)[O-],4.39% (inactive)
16,CC1CN/C(=C\C(=O)c2ccc(Br)cc2)C(=O)N1 (configuration not stated),0.61% (inactive)
17,COC(C[C@@H]1O[C@@H]1C(=O)[C@H](C)OCc1ccccc1)OC,28.4% (active)
18,COc1ccc(Cl)cc1C(=O)NCC#N,21% (active)
19,CC(=O)c1cccc(NC(=S)N2CCN(S(C)(=O)=O)CC2)c1,-1.96% (inactive)
20,CCCCCNC(=O)C1c2ccccc2Oc2ccccc21,-9% (inactive)
21,COC(C[C@@H]1O[C@@H]1C(=O)[C@@H](C)OCc1ccccc1)OC,9.96% (inactive)
22,CCc1cccc(NC(=O)CCC(=O)O)c1,-3% (inactive)
23,Cc1cccc(NC(=O)CCN2CC(C)CC(C)C2)c1 (configuration not stated),-3.49% (inactive)

row,Compound,inhibition
1,COc1cc(C2C(N3C(=O)c4ccccc4C3=O)C(=O)N2c2ccc(C)c(C)c2)cc(OC)c1OC (configuration not stated),3.07% (inactive)
2,Cc1cc(NC(=O)CCC(=O)N(c2cccc(F)c2)C(C(=O)NC2CCCC2)c2ccncc2)no1 (configuration not stated),-0.94% (inactive)
3,Cc1cc([N+](=O)[O-])c(NC2CCCCC2)c([N+](=O)[O-])c1,5.19% (inactive)
4,Cc1ccccc1OCC(=O)Nc1nnc(S(=O)(=O)N2CCCC2)s1,3.28% (inactive)
5,Cc1cc(C)cc(OCc2nnc(SCC(=O)Nc3ccccc3)o2)c1,2.58% (inactive)
6,Cc1ccc(NC(=O)Nc2cccnc2)cc1,-1.42% (inactive)
7,COC(=O)c1scc(S(=O)(=O)C(C)(C)C)c1-n1cccc1,-3.59% (inactive)
8,CCC1Oc2ccccc2N(CC(=O)NCCCN2CCN(CC)CC2)C1=O (configuration not stated),1.49% (inactive)
9,O=C(Cc1c(O)c2ccccc2[nH]c1=O)NCc1ccccc1,0.35% (inactive)
10,COc1cccc(-c2cc3nc4c(c(N5CCC6(CC5)OCCO6)n3n2)CCCC4)c1,1.28% (inactive)
11,CCOC(=O)NC(=O)CSc1nnc(SCCC(=O)O)s1,-3.27% (inactive)
12,O=C(Nc1nnc(CCc2ccccc2)s1)C1CCCO1 (configuration not stated),18% (active)
13,Cc1cc(C)n(-c2nc(O)cc(=O)[nH]2)n1,-2.61% (inactive)
14,COc1ccc(CN(C)C(=O)CC(c2ccccc2)c2ccccc2)cc1,2.03% (inactive)
15,O=C(Cc1c(Cl)cccc1Cl)NC1CC1,4.27% (inactive)
16,COc1ccccc1Oc1ccc(N/C=C2/CCCC2=O)cc1,6.01% (inactive)
17,Oc1oc(-c2ccccc2Br)nc1/C=N/c1ccccn1,53.9% (active)
18,O=C(O)CSCC(=O)Nc1cccc(C(F)(F)F)c1,16.9% (active)
19,C/C(CCC(=O)OC[C@H]1O[C@H](C#Cc2ccccc2)C=C[C@@H]1Oc1ccc(C)cc1)=N\OC[C@@H](O)[C@H]1O[C@@H]2OC(C)(C)O[C@@H]2[C@H]1O,-0.48% (inactive)
20,CCCCC(CC)CNCc1cccn1CCN1CCOCC1 (configuration not stated),-3.94% (inactive)
21,COc1ccc(C(C(=O)NC2CCCCC2)N(C(=O)CCl)c2ccccc2Cl)cc1 (configuration not stated),25.3% (active)
22,Cc1ccc(C)c(Cn2nnc3c(=O)[nH]c(C(=O)Nc4ccc(F)cc4)nc32)c1,0.39% (inactive)
23,COc1ccc(CNC(=O)CCn2cccc2)cc1,17.3% (active)

row,Compound,inhibition
1,CCOC(=O)C1=C(c2ccc(OC)cc2)C(=O)c2ccccc2C1=O,28.8% (active)
2,CCc1ccccc1NC(=O)CSc1nnc(-c2ccncc2)o1,-3.59% (inactive)
3,Cc1cc2cc3c(N)[nH]nc3nc2cc1C,0.69% (inactive)
4,O=C(CSc1nc2ccccc2[nH]1)Nc1nc(-c2ccccc2)c(-c2ccccc2)o1,17.5% (active)
5,C[C@@H](O)c1nc2ccccc2n1N,-3.93% (inactive)
6,C[C@H](NC(=O)OC(C)(C)C)c1nnc(SCC(=O)Nc2ccc(Br)cc2)o1,9.5% (inactive)
7,O=c1[nH]c(N2CCOCC2)nc2ccccc12,0.18% (inactive)
8,O=C1CC2(CCN(C(=O)COc3ccc(F)cc3)CC2)Oc2ccccc21,-0.88% (inactive)
9,CC(N)C12CC3CC(CC(O)(C3)C1)C2 (configuration not stated),-3.06% (inactive)
10,O=C(c1ccccc1)N1CCC(CC2CC(c3ccc(Cl)cc3)=NO2)(C(=O)NCC2CCCCC2)CC1 (configuration not stated),-0.13% (inactive)
11,O=C(Nc1cccnc1Oc1ncnc2cc(Cl)ccc12)c1ccc(F)cc1,19.2% (active)
12,CCN(CC)C(=O)CSc1nc2ccccc2o1,-2.89% (inactive)
13,Cc1ccc(S(=O)(=O)CC(=O)Nc2sc(C)c(C)c2C(N)=O)cc1,17.8% (active)
14,CCN(CC(=O)Nc1ccc(NC(C)=O)cc1)C(=O)C1CC(=O)N(Cc2ccc(C)cc2)C1 (configuration not stated),6.92% (inactive)
15,Nc1c(N(CCO)C(=O)C2CCCCC2)c(=O)[nH]c(=O)n1Cc1ccccc1,23.6% (active)
16,COC(=O)C(C)N(C#N)c1nc(C)nc(C)n1 (configuration not stated),1.79% (inactive)
17,CCOc1cc(N2CCOCC2)c(OCC)cc1NC(=O)c1ccc(C)s1,-0.83% (inactive)
18,O=C(Nc1nnc(SCc2c(Cl)cccc2Cl)s1)C1CCCO1 (configuration not stated),4.51% (inactive)
19,COc1ccc(CCNC(=O)CN2C(=O)CCSc3ccccc32)c(OC)c1,-0.1% (inactive)
20,COc1ccc(NC(=O)CN2C(=O)COc3ccc(S(=O)(=O)N4CCOCC4)cc32)cc1,-1.53% (inactive)
21,O=C(c1ccc(-c2ccccc2)cc1)C1CCCN(C(=O)c2cncs2)C1 (configuration not stated),0.67% (inactive)
22,Cc1ccc(N(NC(=O)C(C)(C)O)C(=O)c2ccccc2)cc1C,1.52% (inactive)
23,CCn1cnc2scc(-c3ccc(C)c(C)c3)c2c1=O,0.4% (inactive)
